Sampled rows, rich in hits. Any-hit rate of the full collection: about 8.2%.
ELG1 DNA repair: ELG1-dependent DNA repair inhibition. HEK293T ELG1-luciferase reporter, luminescence, 16 h; DNA damage induced by 5-fluorouridine. Potency, µM (series often up to 46.1 µM), hits mostly inhibitors. actives 2.3% (n = 330,000). AID 504467; note: nearly all actives have a fitted effect of over 55% in size
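DMSO vehicle served as the neutral condition. Each well held 2,000 cells given 5-fluorouridine plus compound; after 16 hr at 37 °C/5% CO2, ONE-Glo was added and luciferase measured 30 min later.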
SW480 rereplic: inducers of DNA re-replication in SW480 colon cancer cells | SW480 DNA re-replication, Hoechst DNA content imaging, 48 h | Potency, µM (titrated, usually from 46.1 µM), actives largely listed as activators | actives 1.8% (n = 340,000); note: nearly all actives have a fitted effect of over 55% in size
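DNA re-replication was detected as more nuclei of elevated Hoechst intensity after 48 hr exposure to compound (23 nL pinned per well of 250 cells).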
MCF10A rereplic: inducers of DNA re-replication in MCF 10A breast cells; actives 2.9% (n = 350,000); MCF 10A DNA re-replication, Hoechst nuclear intensity, 48 h; AID 624296; Potency, µM (highest dose often 46.1 µM), hits mostly activators; note: nearly all actives have a fitted effect of over 50% in size
KB-V1 MDR tox: KB-V1 MDR subline cytotoxicity | KB-V1 MDR cells viability, CellTiter-Glo, 72 h | Potency, µM (top dose mostly 46.1 µM), hits mostly cytotoxic | actives 3.4% (n = 400,000); note: nearly all actives have a fitted effect of over 60% in size
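Following 72 h at 37 degrees C with compound, KB-V1 cell viability was read by CellTiter-Glo luminescence, medium being phenol-red-free DMEM plus 10% FBS; concentration-response parameters came from normalized, curve-fitted qHTS data.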
KB-3-1 tox: kills parental KB-3-1 adenocarcinoma cells; Potency, µM (titrated, usually from 46.1 µM), most hits filed as cytotoxic; KB-3-1 viability, CellTiter-Glo ATP luminescence, 72 h; actives 1.4% (n = 400,000); note: nearly all actives have a fitted effect of over 60% in size
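Here the drug-naive KB-3-1 line serves as comparator for MDR sub-line selectivity; cells received compound titrations, 72 h at 37 °C, then CellTiter-Glo readout.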
Each line names hits and unclear results; the compound was inactive in the other large screens. Calls come from the whole dose curve; as a rule, active = well fitted curve in the direction sought with a large enough effect; inconclusive = small, poorly fitted or top-dose-only effect, or another doubt; inactive = no such curve, though single readings can be large; an effect the other way counts as inactive or inconclusive.

COc1ccc([N+](=O)[O-])c(S(=O)(=O)c2ccccc2)n1	ELG1 DNA repair inconclusive, SW480 rereplic inconclusive, KB-V1 MDR tox 23µM, KB-3-1 tox inconclusive
CCc1nc2ccc(C(=O)NCCCN3CCCC3=O)cn2c1N(C)C(=O)c1cccc(OC)c1	none (no result: ELG1 DNA repair, SW480 rereplic, MCF10A rereplic)
O=C(N/N=C/C(Br)=C/c1ccccc1)c1cc(-c2ccco2)[nH]n1	MCF10A rereplic 7.3µM, KB-V1 MDR tox inconclusive, KB-3-1 tox inconclusive
Cc1ccc2c(c1)c(-c1csc(N)n1)c(C)n2C	none
O=C(Nc1cccnc1)c1ccc2nc(-c3ccccc3)c(-c3ccccc3)nc2c1	ELG1 DNA repair 23µM, MCF10A rereplic inconclusive, KB-V1 MDR tox inconclusive
O=C(Cn1cc(COc2ccc(-n3cccc3)cc2)nn1)NS(=O)(=O)c1ccccc1C(F)(F)F	none (no result: ELG1 DNA repair, SW480 rereplic, MCF10A rereplic)
CCOc1ccc(-c2noc(CCC(=O)O)n2)cc1	ELG1 DNA repair inconclusive, SW480 rereplic 4.1µM, MCF10A rereplic inconclusive
Cc1ccc(S(=O)(=O)Nc2ccccc2CNc2ccccn2)cc1	ELG1 DNA repair inconclusive, KB-V1 MDR tox 21µM, KB-3-1 tox inconclusive
CCc1nn(CC(=O)Nc2ccc(N(CC)CC)cc2C)c(=O)c2cc3sccc3n12	none (no result: ELG1 DNA repair, SW480 rereplic, MCF10A rereplic)
Cc1ccc(NC(=O)CSCC(=O)OC(C)C(=O)Nc2ccccc2C)cc1 (centres undefined)	none
CCCCCN(C(=O)CCC(=O)OCc1cc(C)ccc1C)c1c(N)n(CCCC)c(=O)[nH]c1=O	ELG1 DNA repair inconclusive
COc1ccc(CC(=O)Oc2ccc(F)cc2)cc1	MCF10A rereplic 0.65µM, KB-V1 MDR tox inconclusive
CCOC(=O)Cc1nn(Cc2nc(-c3ccc(C#N)cc3)cs2)c(=O)c2ccccc12	ELG1 DNA repair 10.3µM, SW480 rereplic inconclusive, KB-V1 MDR tox inconclusive, KB-3-1 tox inconclusive
Cc1cccc(C)c1OCc1cc(=O)n2c3c(sc2n1)CCCC3	none (no result: ELG1 DNA repair, SW480 rereplic, MCF10A rereplic)
O=C(CCl)Nc1ccccc1C(=O)c1ccccc1	SW480 rereplic 15µM, MCF10A rereplic 7.3µM
COc1ccc(CNc2nc(SCC(=O)NCc3ccco3)nc3ccccc23)cc1	KB-V1 MDR tox 6.5µM
CCN(CC)c1ccc(N=C2C(=O)Nc3ccccc32)cc1	ELG1 DNA repair 16µM, SW480 rereplic inconclusive, MCF10A rereplic inconclusive, KB-3-1 tox inconclusive
CCOc1ccc(CN(C(=O)c2ccccn2)c2ccc(OC)c(Cl)c2)cc1	ELG1 DNA repair inconclusive, SW480 rereplic inconclusive, MCF10A rereplic 23µM, KB-V1 MDR tox inconclusive, KB-3-1 tox inconclusive
COC(=O)c1cc(=O)n(Cc2ccc(OC)c(OC)c2)c(=Nc2ccc(F)cc2)s1	ELG1 DNA repair inconclusive, MCF10A rereplic inconclusive, KB-V1 MDR tox inconclusive, KB-3-1 tox 21µM
CC1=Nc2ccccc2/C1=C/c1c(C)[nH]c2ccccc12	SW480 rereplic 10µM, MCF10A rereplic 0.82µM, KB-3-1 tox inconclusive (no result: ELG1 DNA repair)
COC(=O)c1ccc(/C=C/C(=O)c2cccc(OC)c2)cc1	ELG1 DNA repair inconclusive, SW480 rereplic inconclusive, MCF10A rereplic inconclusive
COc1ccc(CNC(=S)N2CCN(Cc3ccccc3)CC2)cc1	SW480 rereplic inconclusive, KB-V1 MDR tox 16µM
CCNC(=O)CN(C1CCCCC1)S(=O)(=O)c1ccc(F)cc1	KB-V1 MDR tox 13µM
COc1ccccc1NC(=O)Nc1nc(CC(=O)Nc2cc(F)ccc2F)cs1	ELG1 DNA repair inconclusive, MCF10A rereplic inconclusive, KB-V1 MDR tox inconclusive
CCn1c(-c2ccccc2)c(C(=O)CCl)c2ccccc21	SW480 rereplic inconclusive, MCF10A rereplic 23µM, KB-V1 MDR tox inconclusive
Cc1ccc(-c2c(C#N)c(N)nc3c2CCCCC3)o1	MCF10A rereplic inconclusive, KB-3-1 tox inconclusive
CS(=O)(=O)Nc1cccc(NC(=O)C2Cc3c(-c4ccco4)ccnc3O2)c1 (centres undefined)	KB-3-1 tox inconclusive (no result: ELG1 DNA repair, SW480 rereplic, MCF10A rereplic)
CC1CCCCC1NC(=O)CNC(=O)c1ccco1 (centres undefined)	SW480 rereplic inconclusive, MCF10A rereplic inconclusive
CC(=O)Nc1nc(-c2ccc3c(c2)CC(C)N3C(=O)C2CC2)c(C)s1 (centres undefined)	ELG1 DNA repair 8.2µM, SW480 rereplic inconclusive
COc1ccccc1CNC(=O)CCc1c(C)nc2c(c(C)nn2-c2ccc(C)c(C)c2)c1C	KB-V1 MDR tox inconclusive (no result: ELG1 DNA repair, SW480 rereplic, MCF10A rereplic)
O=C(NCCC1=CCCCC1)C(=O)NCC1OCCCN1S(=O)(=O)c1ccccc1 (centres undefined)	KB-V1 MDR tox 9.2µM
COC(=O)CC1Oc2ccc(F)cc2-n2cc(-c3ccc(C)cc3)nc21 (centres undefined)	none (no result: ELG1 DNA repair, SW480 rereplic, MCF10A rereplic)
O=C(NCc1cccnc1)/C(=C\c1ccc(-c2ccc(Cl)c(Cl)c2)o1)S(=O)(=O)c1ccccc1	ELG1 DNA repair 7.3µM, SW480 rereplic inconclusive, MCF10A rereplic 6.5µM, KB-V1 MDR tox 4.1µM
Cc1cccc(C2=NN(c3ccccc3)[C@H](CO)[C@H]2c2ccc(Cl)cc2)c1	SW480 rereplic 13µM, MCF10A rereplic 2.31µM, KB-V1 MDR tox inconclusive, KB-3-1 tox inconclusive
CC[C@H](CO)Oc1cc(NCc2ccc(Cl)c(Cl)c2)c2ncn(C(C)C)c2c1	ELG1 DNA repair inconclusive, MCF10A rereplic 20.6µM, KB-3-1 tox inconclusive
Cc1ccc(CNC(=O)c2ccc(Cn3nc(C)c(Cl)c3C)o2)cc1	none
COc1ccc(-n2nc([N+](=O)[O-])c(=NCCc3ccc(C)cc3)n2O)cc1	ELG1 DNA repair inconclusive
CSc1ccc2nnc(-c3ccc(C)cc3)n2n1	none (no result: ELG1 DNA repair, SW480 rereplic, MCF10A rereplic)
CC(=O)c1cc(-c2ccccc2)n(CC(=O)Nc2cccc(C)c2C)c1C	none
O=C(Nc1ccc(F)cc1)c1oc2ccccc2c1NC(=O)C1CCCC1	KB-V1 MDR tox 13µM
Cn1c(O)c(N=NC(N)=S)c2ccccc21	none (no result: ELG1 DNA repair, KB-V1 MDR tox, KB-3-1 tox)
CC(/C=N/NC(=O)c1cc(-c2ccncc2)nc2ccccc12)=C\c1ccco1	ELG1 DNA repair inconclusive, SW480 rereplic 0.92µM, MCF10A rereplic inconclusive, KB-V1 MDR tox 1.46µM, KB-3-1 tox inconclusive
Cc1cccc2sc(NNC(=O)C3COc4ccccc4O3)nc12 (centres undefined)	none
CCOC(=O)CC1COc2ccccc2N1C(=O)c1ccc(F)cc1 (centres undefined)	none
CCC(=O)NC(c1cccs1)c1ccc2cccnc2c1O (centres undefined)	ELG1 DNA repair 3.7µM, SW480 rereplic inconclusive, KB-V1 MDR tox inconclusive
CN(CC(=O)Nc1ccccc1Cl)C(=O)CN1C(=O)NC(c2ccccc2)(c2ccccc2)C1=O	none
O=C(NCc1cccc(C(F)(F)F)c1)C1CCCN(c2ncccn2)C1 (centres undefined)	none
CC1(C)CC(=O)C(C=NCCN2CCOCC2)=C(O)C1	SW480 rereplic 6.5µM
O=C(Nc1ccccn1)c1ccc2nc(-c3ccccc3)c(-c3ccccc3)nc2c1	none (no result: SW480 rereplic, MCF10A rereplic, KB-V1 MDR tox, KB-3-1 tox)
O=C(Cn1ncc2c1-c1ccccc1OC2)N1CCN(Cc2ccccc2)CC1	ELG1 DNA repair inconclusive
Cc1c(Cl)cccc1NC(=O)N1CCOc2ccccc21	KB-V1 MDR tox inconclusive (no result: ELG1 DNA repair, SW480 rereplic, MCF10A rereplic)
